# According to PubChem BioAssay (NCATS):
# A number with no mark means an inactive call. Results filed as inconclusive are left out. Where a call stands in place of a potency, no number is given. Active and inactive are the calls of the source. Unless noted, calls follow the shape of the dose curve; as a rule, active = well fitted curve in the direction sought with a large enough effect; inconclusive = small, poorly fitted or top-dose-only effect, or another doubt; inactive = no such curve, though single readings can be large; an effect the other way counts as inactive or inconclusive.
# Tests used:
# [1] = qHTS for Inhibitors of Plasmodium falciparum (7G8) proliferation (AID 504316); also: nearly all actives have a fitted effect of over 65% in size; also: potency is read from the fitted curve at half-maximal effect; as to activity change, negative = inhibition: series mostly up to about 6.7 µM
# In short: (§1)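 Erythrocytes infected with P. falciparum line (0.3% parasitemia, 2.5% hematocrit final) incubated with compounds 72 h at 37 °C, 5% CO2; SYBR Green lysis buffer added, fluorescence read next day. Normalized to 0.29 uM artemisinin and DMSO.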
# [2] = qHTS for Inhibitors of Plasmodium falciparum (CP250) proliferation (AID 504320); also: potency is read from the fitted curve at half-maximal effect
# In short: as §1
# [3] = biological target: Atrial natriuretic peptide receptor 1 (Homo sapiens) (UniProt P16066); test: Natriuretic polypeptide receptor (hNpr1) antagonism - Pilot CMLD screen (AID 1347052; calls by dose curve;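 also: HEK293 cells with hNpr1 stimulated by hNppA peptide at 0.1 nM; cGMP level read as GloSensor luciferase luminescence after agonist stimulation; series mostly up to about 9.2 µM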)
# [4] = qHTS for Inhibitors of Plasmodium falciparum (HB3) proliferation (AID 504318); also: nearly all actives have a fitted effect of over 60% in size; also: potency is read from the fitted curve at half-maximal effect
# In short: as §1
# [5] = biological target: Cytochrome P450 2C9 (Homo sapiens) (UniProt P11712); test: qHTS Assay for Inhibitors and Substrates of Cytochrome P450 2C9 (AID 883); also: nearly all actives have a fitted effect of over 60% in size
# In short: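 A luminogenic readout tracked human CYP2C9 (10nM) converting deoxyluciferin (100uM, at KM) in 25mM KPO4 during 60 min at 37C with regenerated NADPH. Values normalized to 57uM sulphaphenazole as complete inhibition.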
# [6] = biological target: Cytochrome P450 3A4 (Homo sapiens) (UniProt P08684); test: qHTS Assay for Inhibitors and Substrates of Cytochrome P450 3A4 (AID 884); also: potency is read from the fitted curve at half-maximal effect; nearly all actives have a fitted effect of over 50% in size
# In short: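 20 nM human CYP3A4 with 25 uM Luciferin-PPXE (at KM) in 200 mM KPO4, preincubated 10 min with compound; NADPH regeneration started a 60 min RT reaction. Luciferin detected by luminescence, normalized to 57 uM ketoconazole as full inhibition.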
# [7] = biological target: Cytochrome P450 3A4 (Homo sapiens) (UniProt P08684); test: qHTS Assay for Activators of Cytochrome P450 3A4 (AID 885); also: nearly all actives have a fitted effect of over 65% in size
# In short: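 Quantitative HTS format: compounds preincubated with 20nM human CYP3A4 and Luciferin-PPXE substrate at KM, reaction started by NADPH regeneration, stopped after 60 min, luciferase luminescence read 20 min later.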
# [8] = biological target: Cytochrome P450 2D6 (Homo sapiens) (UniProt P10635); test: qHTS Assay for Inhibitors and Substrates of Cytochrome P450 2D6 (AID 891);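 also: luciferin methyl ether substrate demethylated by CYP2D6 with NADPH regeneration; nearly all actives have a fitted effect of over 60% in size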
# In short: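 Human CYP2D6 (5 nM) with 30 uM Luciferin-ME EGE (at Km) in 100 mM KPO4, compound preincubated 10 min, then NADPH regeneration system for 60 min at room temperature. Luciferin read by luminescence; normalized to 1.43 uM quinidine.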
# [9] = biological target: Cytochrome P450 2C19 (Homo sapiens) (UniProt P33261); test: qHTS Assay for Inhibitors and Substrates of Cytochrome P450 2C19 (AID 899); also: nearly all actives have a fitted effect of over 60% in size
# In short: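 NADPH-dependent conversion of Luciferin-H EGE (10uM, at KM) by 5nM enzyme in 50mM KPO4, 60 min at 37C following 10 min compound preincubation. Stopped with luciferin detection buffer; luminescence read after 20 min.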
# Atrial natriuretic peptide receptor 1 (Homo sapiens), sequence (P16066 whole entry, looked up): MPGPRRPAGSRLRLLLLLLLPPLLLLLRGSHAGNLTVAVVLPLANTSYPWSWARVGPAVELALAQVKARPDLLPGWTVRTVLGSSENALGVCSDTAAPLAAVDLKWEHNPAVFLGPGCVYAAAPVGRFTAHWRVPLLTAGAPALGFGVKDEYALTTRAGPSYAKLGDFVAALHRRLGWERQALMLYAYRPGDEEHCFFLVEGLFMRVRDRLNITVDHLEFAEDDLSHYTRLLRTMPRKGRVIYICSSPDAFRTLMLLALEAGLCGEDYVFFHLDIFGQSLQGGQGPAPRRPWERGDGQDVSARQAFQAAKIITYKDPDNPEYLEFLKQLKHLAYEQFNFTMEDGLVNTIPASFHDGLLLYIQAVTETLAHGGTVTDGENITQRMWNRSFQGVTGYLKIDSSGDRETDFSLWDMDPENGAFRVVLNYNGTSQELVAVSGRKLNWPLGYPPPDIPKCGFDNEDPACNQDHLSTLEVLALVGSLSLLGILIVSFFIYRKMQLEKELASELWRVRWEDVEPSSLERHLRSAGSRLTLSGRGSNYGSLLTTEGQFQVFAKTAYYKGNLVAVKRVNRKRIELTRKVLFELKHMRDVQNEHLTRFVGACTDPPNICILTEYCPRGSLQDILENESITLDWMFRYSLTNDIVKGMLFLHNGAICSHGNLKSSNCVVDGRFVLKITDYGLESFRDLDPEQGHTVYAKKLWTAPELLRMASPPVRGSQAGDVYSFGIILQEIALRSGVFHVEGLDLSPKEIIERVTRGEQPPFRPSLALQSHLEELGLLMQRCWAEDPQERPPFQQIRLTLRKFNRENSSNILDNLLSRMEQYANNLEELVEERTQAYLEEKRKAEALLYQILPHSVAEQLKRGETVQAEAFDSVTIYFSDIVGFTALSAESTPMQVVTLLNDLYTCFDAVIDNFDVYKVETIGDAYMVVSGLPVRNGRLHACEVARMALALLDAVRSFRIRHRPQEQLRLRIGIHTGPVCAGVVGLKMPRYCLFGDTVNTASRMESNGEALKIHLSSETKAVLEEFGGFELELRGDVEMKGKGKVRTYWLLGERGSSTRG
# Cytochrome P450 3A4 (Homo sapiens), sequence (P08684 whole entry, looked up): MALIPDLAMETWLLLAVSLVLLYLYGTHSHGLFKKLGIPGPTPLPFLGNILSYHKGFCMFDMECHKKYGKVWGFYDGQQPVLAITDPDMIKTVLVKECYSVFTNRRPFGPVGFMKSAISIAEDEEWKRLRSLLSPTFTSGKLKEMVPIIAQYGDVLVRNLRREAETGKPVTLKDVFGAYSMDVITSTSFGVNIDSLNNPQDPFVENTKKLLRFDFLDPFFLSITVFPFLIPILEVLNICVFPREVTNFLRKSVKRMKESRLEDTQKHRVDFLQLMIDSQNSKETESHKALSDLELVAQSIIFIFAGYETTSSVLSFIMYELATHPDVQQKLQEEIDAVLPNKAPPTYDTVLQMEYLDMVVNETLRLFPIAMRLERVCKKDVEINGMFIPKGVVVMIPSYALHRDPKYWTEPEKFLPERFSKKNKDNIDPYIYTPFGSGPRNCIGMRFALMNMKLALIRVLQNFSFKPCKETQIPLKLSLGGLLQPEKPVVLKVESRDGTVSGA
# Cytochrome P450 2C9 (Homo sapiens), sequence (P11712 whole entry, looked up): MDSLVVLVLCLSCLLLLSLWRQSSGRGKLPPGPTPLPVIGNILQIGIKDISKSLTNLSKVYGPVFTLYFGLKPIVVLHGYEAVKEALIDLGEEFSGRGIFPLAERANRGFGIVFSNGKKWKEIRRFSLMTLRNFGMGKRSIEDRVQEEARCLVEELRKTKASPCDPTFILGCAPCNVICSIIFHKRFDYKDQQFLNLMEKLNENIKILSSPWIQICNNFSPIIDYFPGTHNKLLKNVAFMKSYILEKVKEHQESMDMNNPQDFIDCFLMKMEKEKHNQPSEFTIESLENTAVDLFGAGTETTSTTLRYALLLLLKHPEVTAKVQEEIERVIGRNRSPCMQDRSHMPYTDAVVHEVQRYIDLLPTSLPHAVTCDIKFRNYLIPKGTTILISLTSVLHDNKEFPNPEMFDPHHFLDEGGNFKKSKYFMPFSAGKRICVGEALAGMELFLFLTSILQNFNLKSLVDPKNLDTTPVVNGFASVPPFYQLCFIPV
# Cytochrome P450 2C19 (Homo sapiens), sequence (P33261 whole entry, looked up): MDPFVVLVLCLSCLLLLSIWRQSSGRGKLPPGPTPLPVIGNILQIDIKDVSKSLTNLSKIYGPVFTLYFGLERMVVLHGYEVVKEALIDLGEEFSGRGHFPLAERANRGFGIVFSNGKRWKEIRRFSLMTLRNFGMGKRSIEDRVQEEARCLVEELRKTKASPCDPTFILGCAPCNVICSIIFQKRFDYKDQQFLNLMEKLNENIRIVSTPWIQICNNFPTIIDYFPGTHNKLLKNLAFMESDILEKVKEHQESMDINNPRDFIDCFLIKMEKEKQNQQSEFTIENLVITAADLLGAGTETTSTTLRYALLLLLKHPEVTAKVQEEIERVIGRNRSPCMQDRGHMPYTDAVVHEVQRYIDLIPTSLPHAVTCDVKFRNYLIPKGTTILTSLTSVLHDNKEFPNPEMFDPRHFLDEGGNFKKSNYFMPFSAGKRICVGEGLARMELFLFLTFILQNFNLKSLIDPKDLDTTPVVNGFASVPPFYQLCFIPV
# Cytochrome P450 2D6 (Homo sapiens), sequence (P10635 whole entry, looked up): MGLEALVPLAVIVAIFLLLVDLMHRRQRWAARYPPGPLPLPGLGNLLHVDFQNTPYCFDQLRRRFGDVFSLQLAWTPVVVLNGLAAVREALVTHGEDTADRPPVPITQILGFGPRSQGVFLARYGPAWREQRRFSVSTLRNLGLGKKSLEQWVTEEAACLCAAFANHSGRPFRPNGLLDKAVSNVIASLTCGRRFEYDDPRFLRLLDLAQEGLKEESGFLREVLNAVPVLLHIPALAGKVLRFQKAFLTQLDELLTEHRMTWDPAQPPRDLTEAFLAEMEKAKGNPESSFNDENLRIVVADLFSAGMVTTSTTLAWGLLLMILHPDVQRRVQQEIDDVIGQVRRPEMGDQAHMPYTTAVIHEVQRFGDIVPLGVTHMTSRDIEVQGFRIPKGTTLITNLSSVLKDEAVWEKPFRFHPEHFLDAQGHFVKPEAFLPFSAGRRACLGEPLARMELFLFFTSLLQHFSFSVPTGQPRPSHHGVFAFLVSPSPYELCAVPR
smiles,measurement,setting,value
COC(=O)N1C(C=CC=Cc2ccc(OC)cc2)=Cc2ccccc2C1CC(C)=O (centres undefined),Potency,[1],1.51 µM (active)
same,Potency,[2],inactive
same,Potency,[3],inactive
CCN1C(=NCc2cccc(C(F)(F)F)c2)NC(c2ccccc2)C(C(=O)OC)=C1C (centres undefined),Potency,[4],inactive
same,Potency,[3],inactive
C=COC[C@H]1CN2[C@H](c3ccc(Br)cc3)[C@H](C)CC[C@H]2C(=O)O1,Potency,[1],inactive
same,Potency,[2],1.9 µM (active)
same,Potency,[3],inactive
COc1ccc2c(c1)O[C@@H](c1ccc3c(c1)OCO3)[C@H](OC(=O)Nc1cc(OC)c(OC)c(OC)c1)C2=O,Potency,[1],1.69 µM (active)
same,Potency,[2],inactive
same,Potency,[3],inactive
C=CC[C@@H]1C=C[C@H](ON=C(C)CCN2CCc3nc(CC)c(CC)cc3C2)[C@H](CO)O1,Potency,[1],1.69 µM (active)
same,Potency,[2],inactive
same,Potency,[3],inactive
CCN1C(=NCc2cc(OC)c(OC)c(OC)c2)NC(c2cccc(F)c2)C(C(=O)OC)=C1C (centres undefined),Potency,[1],0.849 µM (active)
same,Potency,[2],inactive
same,Potency,[3],inactive
CC(C)=CCC1(CC=C(C)C)C(=O)C(C(=O)c2ccccc2)=C2OC(C)(C)CCC2(CC=C(C)C)C1=O (centres undefined),"activity change, negative = inhibition",[5],-24.2% [at 11.4 µM]
same,Potency,[6],3.98 µM (active)
same,"activity change, positive = activation",[7],-69.3% [at 11.4 µM]
same,"activity change, negative = inhibition",[8],20.1% [at 11.4 µM]
same,"activity, negative = inhibition",[9],-5.29% [at 11.4 µM]
same,Potency,[1],1.69 µM (active)
same,Potency,[3],inactive
CCC(=O)N1C2=C(c3ccccc3[C@@H]1CC(=O)Nc1ccc3ccccc3c1)[C@H]1C(=O)N(c3ccccc3)C(=O)[C@@H]1[C@H](C)C2,Potency,[1],1.51 µM (active)
same,Potency,[2],inactive
same,Potency,[3],inactive
CCc1cc2c(nc1CC)CCN(CCC(C)=NO[C@@H](C)c1cn([C@H](CO)Cc3ccccc3)nn1)C2,Potency,[1],1.69 µM (active)
same,Potency,[2],inactive
same,Potency,[3],inactive
CC(=O)OC[C@H]1O[C@H](CCON=C(C)CCN2CCc3nc(-c4ccccc4)c(-c4ccccc4)cc3C2)C=C[C@H]1OC(C)=O,Potency,[1],1.51 µM (active)
same,Potency,[2],inactive
same,Potency,[3],inactive
C[C@@H]1CC[C@H]2C(=O)N(Cc3ccc(Cl)cc3)C[C@@H](O)CN2[C@H]1c1cccc(Br)c1,Potency,[1],1.51 µM (active)
same,Potency,[2],inactive
same,Potency,[3],inactive
COC(=O)CC1c2ccccc2C=C(C=Cc2ccc3c(c2)OCO3)N1C(=O)OC (centres undefined),Potency,[4],1.69 µM (active)
same,Potency,[3],inactive
COc1ccc(O[C@H]2C=C[C@@H](c3ccccc3)O[C@H]2CON=C(C)CCN2CCCCc3nc(C)c(C)cc32)cc1,Potency,[1],1.51 µM (active)
same,Potency,[2],inactive
same,Potency,[3],inactive
Brc1ccc2c(c1)c1cc(Br)ccc1n2CC1CO1 (centres undefined),Potency,[1],1.69 µM (active)
same,Potency,[2],inactive
same,Potency,[3],inactive
COC1=C(C(=O)c2ccccc2)C(=O)[C@@]2(CC=C(C)C)C[C@@H]([S+](=O)([O-])c3ccccc3)C(C)(C)[C@@]1(CC=C(C)C)C2=O,Potency,[4],1.9 µM (active)
same,Potency,[3],inactive
COc1ccc([C@]23Cc4cc(C#N)ccc4[C@H](O2)c2c(cc(C)n(Cc4ccccc4)c2=O)O3)cc1,Potency,[1],1.69 µM (active)
same,Potency,[2],inactive
same,Potency,[3],inactive
COC(=O)C1=C(C)N(CC2CC2)C(N(C)Cc2ccc(OC)cc2)=NC1c1ccccc1 (centres undefined),Potency,[4],inactive
same,Potency,[3],inactive
C=C(C)CCCN1C=C(C(=O)OCC)C(c2ccccc2)NC1=O (centres undefined),Potency,[4],inactive
same,Potency,[3],inactive
COC(=O)C1=C(C(=O)OC)[C@@H]2N(Cc3ccccc3)c3ccccc3[C@@]23CCC(=O)N(CCc2ccccn2)C3=N1,Potency,[1],1.51 µM (active)
same,Potency,[2],inactive
same,Potency,[3],inactive
C=CCN=C1N[C@H](c2ccc(Br)cc2)C(C(=O)OC)=C(C)N1Cc1ccccc1,Potency,[4],inactive
same,Potency,[3],inactive
COc1ccc([C@]23Cc4cc(OC)c(OC)cc4[C@H](O2)C2=C(CCCC2=O)O3)cc1,Potency,[1],1.51 µM (active)
same,Potency,[2],inactive
same,Potency,[3],inactive
COc1cc2c(c(OC)c1OC)C(c1ccccc1)(c1ccccc1)CC2NC(=O)C(F)(F)F (centres undefined),Potency,[4],2.39 µM (active)
same,Potency,[3],inactive
COc1cccc([C@@H]2[C@H](C)C[C@H]3CC(=O)N4[C@H](CC(=O)N32)C[C@@H](C)[C@@H]4c2cccc(OC)c2)c1,Potency,[1],1.51 µM (active)
same,Potency,[2],inactive
same,Potency,[3],inactive
CC(CCN1CCc2nc(-c3ccccc3)c(-c3ccccc3)cc2C1)=NOC[C@@H](O)[C@H]1O[C@@H]2OC(C)(C)O[C@H]2[C@@H]1O,Potency,[1],1.9 µM (active)
same,Potency,[2],inactive
same,Potency,[3],inactive
CCc1cc2c(nc1CC)CCN(CCC(C)=NO[C@H](C)c1cn([C@H](CO)Cc3ccccc3)nn1)C2,Potency,[1],1.51 µM (active)
same,Potency,[2],inactive
same,Potency,[3],inactive
CC1(C)CC(=O)C2=C(C1)O[C@@]1(CCCCN3C(=O)c4ccccc4C3=O)Cc3cc(C#N)ccc3[C@H]2O1,Potency,[1],1.69 µM (active)
same,Potency,[2],inactive
same,Potency,[3],inactive
C[C@H]1CC[C@H]2C(=O)O[C@H](COc3ccc(C(C)(C)C)cc3)CN2[C@H]1c1ccc(Br)cc1,Potency,[4],3.29 µM (active)
same,Potency,[3],inactive
COC(=O)C1=C(C)N(Cc2ccccc2)C(=NCCc2cccnc2)NC1c1ccccc1 (centres undefined),Potency,[4],inactive
same,Potency,[3],inactive
CCCNC(=O)OC[C@H]1O[C@H](CCON=Cc2ccc(C(=O)N3[C@H](C(=O)OC)CC[C@H](C)[C@@H]3c3ccc(C)cc3)cc2)C=C[C@H]1Oc1ccc(OC)cc1,Potency,[2],inactive
same,Potency,[3],inactive
COCC=CC1=CC2=CC(=O)C(C)(OC(=O)c3cnc4ccccc4n3)C(=O)C2=CN1CCc1c[nH]c2ccccc12 (centres undefined),Potency,[4],inactive
same,Potency,[2],inactive
same,Potency,[3],inactive
C[C@@H]1CC[C@H]2C(=O)N(Cc3ccc(Cl)cc3)C[C@@H](O)CN2[C@@H]1c1ccc(Br)cc1,Potency,[4],inactive
same,Potency,[2],inactive
same,Potency,[3],inactive
C[C@@H]1C=CCC(=O)N[C@@H](c2ccc3ccccc3c2)[C@H](C)C=CCC(=O)N[C@@H]1c1ccc2ccccc2c1,Potency,[2],inactive
same,Potency,[3],inactive
